# Measured values reported in article PMC5540273 (PLoS ONE, 2017).
# “And” between values parts separate entries of the source, which are not always exact repeats. Equal entries are not always repeated. Where two headings read alike, the source gives them in different places.
# How the values were obtained:
# Conditions in all cases: concentration: 1 μM, replicates: in singlicate, n = 1
# FLT3-autoinhibited = system: FLT3-autoinhibited
# FLT3 = system: FLT3
# FLT4 = system: FLT4
# FRK = system: FRK
# FYN = system: FYN
# GAK = system: GAK
# GCN2(Kin.Dom.2,S808G) = system: T1, GCN2(Kin.Dom.2,S808G)
# T1 construct: gene EIF2AK4
# GRK1 = system: GRK1
# GRK2 = system: T2, GRK2
# T2 construct: gene ADRBK1
# GRK3 = system: T3, GRK3
# T3 construct: gene ADRBK2
# GRK4 = system: GRK4
# GRK7 = system: GRK7
# GSK3A = system: GSK3A
# GSK3B = system: GSK3B
# HASPIN = system: T4, HASPIN
# T4 construct: gene GSG2
# HCK = system: HCK
# HIPK1 = system: HIPK1
# HIPK2 = system: HIPK2
# HIPK3 = system: HIPK3
# HIPK4 = system: HIPK4
# 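Note: KINOMEscan kinase panel screen.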
smiles,measurement,setting,value
Cl.Nc1ncnc2occ(-c3ccc(NC(=O)Nc4cc(C(F)(F)F)ccc4F)cc3)c12 [SB-707548],%Inh,FLT3-autoinhibited,83%
same,%Inh,FLT3,99.4%
same,%Inh,FLT4,100%
same,%Inh,FRK,95.7%
same,%Inh,FYN,22%
same,%Inh,GAK,0%
same,%Inh,"GCN2(Kin.Dom.2,S808G)",8%
same,%Inh,GRK1,12%
same,%Inh,GRK2,0%
same,%Inh,GRK3,36%
same,%Inh,GRK4,0%
same,%Inh,GRK7,0%
same,%Inh,GSK3A,68%
same,%Inh,GSK3B,8%
same,%Inh,HASPIN,0%
same,%Inh,HCK,71%
same,%Inh,HIPK1,63%
same,%Inh,HIPK2,50%
same,%Inh,HIPK3,77%
same,%Inh,HIPK4,99.2%
O=C(NCCNc1ccnc(Nc2ccc(F)cc2)n1)c1cc2ccccc2s1 [GSK1379874],%Inh,FLT3-autoinhibited,0%
same,%Inh,FLT3,0%
same,%Inh,FLT4,9%
same,%Inh,FRK,6%
same,%Inh,FYN,0%
same,%Inh,GAK,0%
same,%Inh,"GCN2(Kin.Dom.2,S808G)",0%
same,%Inh,GRK1,0%
same,%Inh,GRK2,0%
same,%Inh,GRK3,0%
same,%Inh,GRK4,0%
same,%Inh,GRK7,0%
same,%Inh,GSK3A,0%
same,%Inh,GSK3B,6%
same,%Inh,HASPIN,19%
same,%Inh,HCK,0%
same,%Inh,HIPK1,0%
same,%Inh,HIPK2,0%
same,%Inh,HIPK3,0%
same,%Inh,HIPK4,0%
Nc1nc(-c2ccc3c(N)n[nH]c3c2)cc(N2CCCC2)n1 [GSK2227430],%Inh,FLT3-autoinhibited,0%
same,%Inh,FLT3,0%
same,%Inh,FLT4,0%
same,%Inh,FRK,0%
same,%Inh,FYN,0%
same,%Inh,GAK,0%
same,%Inh,"GCN2(Kin.Dom.2,S808G)",0%
same,%Inh,GRK1,0%
same,%Inh,GRK2,0%
same,%Inh,GRK3,0%
same,%Inh,GRK4,0%
same,%Inh,GRK7,0%
same,%Inh,GSK3A,0%
same,%Inh,GSK3B,0%
same,%Inh,HASPIN,0%
same,%Inh,HCK,0%
same,%Inh,HIPK1,5%
same,%Inh,HIPK2,0%
same,%Inh,HIPK3,0%
same,%Inh,HIPK4,0%
COc1ccc(COc2cc(-n3cnc4ccccc43)sc2C(N)=O)cc1 [GSK1024304],%Inh,FLT3-autoinhibited,0%
same,%Inh,FLT3,4%
same,%Inh,FLT4,1%
same,%Inh,FRK,0%
same,%Inh,FYN,16%
same,%Inh,GAK,17%
same,%Inh,"GCN2(Kin.Dom.2,S808G)",0%
same,%Inh,GRK1,0%
same,%Inh,GRK2,0%
same,%Inh,GRK3,10%
same,%Inh,GRK4,1%
same,%Inh,GRK7,0%
same,%Inh,GSK3A,14%
same,%Inh,GSK3B,0%
same,%Inh,HASPIN,0%
same,%Inh,HCK,0%
same,%Inh,HIPK1,18%
same,%Inh,HIPK2,18%
same,%Inh,HIPK3,21%
same,%Inh,HIPK4,8%
COc1cc(Nc2nccc(N3CCC(NC(=O)c4cccc(NC(C)=O)c4)C3)n2)cc(OC)c1OC (centres unmarked) [GSK1379754],%Inh,FLT3-autoinhibited,6%
same,%Inh,FLT3,50%
same,%Inh,FLT4,23%
same,%Inh,FRK,16%
same,%Inh,FYN,35%
same,%Inh,GAK,44%
same,%Inh,"GCN2(Kin.Dom.2,S808G)",17%
same,%Inh,GRK1,0%
same,%Inh,GRK2,0%
same,%Inh,GRK3,18%
same,%Inh,GRK4,18%
same,%Inh,GRK7,0%
same,%Inh,GSK3A,0%
same,%Inh,GSK3B,0%
same,%Inh,HASPIN,30%
same,%Inh,HCK,0%
same,%Inh,HIPK1,3%
same,%Inh,HIPK2,0%
same,%Inh,HIPK3,0%
same,%Inh,HIPK4,0%
Cn1ccc2ncnc(Oc3ccc(NC(=O)Nc4ccncc4)c(Cl)c3)c21,%Inh,FLT3-autoinhibited,0%
same,%Inh,FLT3,0%
same,%Inh,FLT4,0%
same,%Inh,FRK,0%
same,%Inh,FYN,0%
same,%Inh,GAK,0%
same,%Inh,"GCN2(Kin.Dom.2,S808G)",11%
same,%Inh,GRK1,7%
same,%Inh,GRK2,0%
same,%Inh,GRK3,0%
same,%Inh,GRK4,19%
same,%Inh,GRK7,0%
same,%Inh,GSK3A,29%
same,%Inh,GSK3B,0%
same,%Inh,HASPIN,28%
same,%Inh,HCK,0%
same,%Inh,HIPK1,17%
same,%Inh,HIPK2,0%
same,%Inh,HIPK3,0%
same,%Inh,HIPK4,0%
Cc1nnc(-c2ccc3occ(-c4ccc(C(C)O)cc4)c3c2)o1 (centres unmarked),%Inh,FLT3-autoinhibited,4%
same,%Inh,FLT3,0%
same,%Inh,FLT4,6%
same,%Inh,FRK,10%
same,%Inh,FYN,15%
same,%Inh,GAK,0%
same,%Inh,"GCN2(Kin.Dom.2,S808G)",23%
same,%Inh,GRK1,0%
same,%Inh,GRK2,0%
same,%Inh,GRK3,12%
same,%Inh,GRK4,1%
same,%Inh,GRK7,11%
same,%Inh,GSK3A,73%
same,%Inh,GSK3B,19%
same,%Inh,HASPIN,29%
same,%Inh,HCK,6%
same,%Inh,HIPK1,67%
same,%Inh,HIPK2,56%
same,%Inh,HIPK3,41%
same,%Inh,HIPK4,33%
c1ccc(-c2n[nH]cc2-c2ccnc3ccccc23)nc1 [GW271431],%Inh,FLT3-autoinhibited,5%
same,%Inh,FLT3,3%
same,%Inh,FLT4,25%
same,%Inh,FRK,10%
same,%Inh,FYN,43%
same,%Inh,GAK,79%
same,%Inh,"GCN2(Kin.Dom.2,S808G)",3%
same,%Inh,GRK1,0%
same,%Inh,GRK2,0%
same,%Inh,GRK3,34%
same,%Inh,GRK4,0%
same,%Inh,GRK7,23%
same,%Inh,GSK3A,15%
same,%Inh,GSK3B,17%
same,%Inh,HASPIN,10%
same,%Inh,HCK,0%
same,%Inh,HIPK1,15%
same,%Inh,HIPK2,0%
same,%Inh,HIPK3,26%
same,%Inh,HIPK4,0%
CSc1ccc(-c2cc3ncnc(SCC(=O)O)c3s2)cc1,%Inh,FLT3-autoinhibited,0%
same,%Inh,FLT3,0%
same,%Inh,FLT4,0%
same,%Inh,FRK,16%
same,%Inh,FYN,4%
same,%Inh,GAK,0%
same,%Inh,"GCN2(Kin.Dom.2,S808G)",0%
same,%Inh,GRK1,0%
same,%Inh,GRK2,0%
same,%Inh,GRK3,13%
same,%Inh,GRK4,0%
same,%Inh,GRK7,2%
same,%Inh,GSK3A,0%
same,%Inh,GSK3B,0%
same,%Inh,HASPIN,0%
same,%Inh,HCK,33%
same,%Inh,HIPK1,55%
same,%Inh,HIPK2,52%
same,%Inh,HIPK3,33%
same,%Inh,HIPK4,22%
Cl.Cl.Cl.Fc1ccc(-c2ncn(C3CCNCC3)c2-c2ccnc(Nc3ccccc3)n2)cc1 [SB-238039],%Inh,FLT3-autoinhibited; 1 µM,0% and 18%
same,%Inh,FLT3; 1 µM,4% and 26%
same,%Inh,FLT4; 1 µM,15% and 9%
same,%Inh,FRK; 1 µM,0% and 35%
same,%Inh,FYN; 1 µM,0% and 1%
same,%Inh,GAK; 1 µM,84% and 74%
same,%Inh,"GCN2(Kin.Dom.2,S808G); 1 µM",0% and 27%
same,%Inh,GRK1; 1 µM,32% and 25%
same,%Inh,GRK2; 1 µM,0% and 16%
same,%Inh,GRK3; 1 µM,32% and 0%
same,%Inh,GRK4; 1 µM,8% and 46%
same,%Inh,GRK7; 1 µM,0% and 37%
same,%Inh,GSK3A; 1 µM,57% and 10%
same,%Inh,GSK3B; 1 µM,47% and 17%
same,%Inh,HASPIN; 1 µM,58% and 0%
same,%Inh,HCK; 1 µM,65% and 34%
same,%Inh,HIPK1; 1 µM,29% and 64%
same,%Inh,HIPK2; 1 µM,31% and 30%
same,%Inh,HIPK3; 1 µM,8% and 0%
same,%Inh,HIPK4; 1 µM,17% and 0%
